Assay results as given in PubChem BioAssay (EPA / NIEHS).
Calls of active or inactive are those of the source. Rule for the calls: active = hit-call score of the fitted dose curve at least 0.9, where 1 is the maximum; inactive = score below 0.9.

Assay: APR_HepG2_NuclearSize_24hr: Apredica 24-hour HepG2 Assay for Nuclear Size (AID 2282907)
Conditions: high-content imaging, actives raise or lower the signal
How it was run: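 HepG2 human liver cells were exposed for 24 hr to compounds at 0.39–200 uM (ten concentrations, duplicate) in 0.5% v/v DMSO. They were then formaldehyde-fixed, Triton-permeabilized and Hoechst 33342-stained, and nuclear diameter was imaged at 20x. Bidirectional fits were made against DMSO.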

outcome, inactive:
OCCO
Cc1cc(F)ccc1-c1cc(N2CC[C@@H](O)[C@H]2CO)ncc1N(C)C(=O)C(C)(C)c1cc(C(F)(F)F)cc(C(F)(F)F)c1
CC(O)CC(C)(C)O (stereo unspecified)
CC1(C)NC(=O)N(c2ccc([N+](=O)[O-])c(C(F)(F)F)c2)C1=O
CCCCOC(=O)c1ccc(O)cc1
Oc1ccccc1
CC(C)(C)c1cc(/C=C2\SC(N)=NC2=O)cc(C(C)(C)C)c1O
O=C=NCCCCCCN=C=O
NCc1cccc(C2CCN(C(=O)c3ccc(C#Cc4ccccc4F)o3)CC2)c1
Cc1occc1C(=O)Nc1ccc(C(=O)N2CCC(F)(F)/C(=C\C(=O)N3CCC(N4CCCCC4)CC3)c3ccccc32)cc1
C[C@]12CC[C@@H]3c4ccc(O)cc4CC[C@H]3[C@@H]1CCC2=O
COc1cc(C(=O)NC2CCN(C)CC2)ccc1Nc1ncc2c(n1)N(C1CCCC1)CC(F)(F)C(=O)N2C
O=C(O)Cc1cc(I)c(Oc2ccc(O)c(I)c2)c(I)c1
Cc1oc2c(NC(=O)c3c(Cl)cccc3Cl)cccc2c1C(C)(C)O
O=CCCCC=O
CC[C@H](NC(=O)c1cc(F)ccc1NS(=O)(=O)c1cccc2cccnc12)c1ccccc1
O=c1ccc2ccccc2o1
c1ccc(C[n+]2cccc3ccccc32)cc1
O=C(OCCCCCCOC(=O)c1ccccc1)c1ccccc1
CCCCCCCCN(C)CCCCCCCC
Cc1ncc(CO)c(CO)c1O
Oc1ccc2ccccc2c1
CCCCCCCCCCCC[N+](C)(C)C
c1ccc2ccccc2c1
CCCCCCCC[Si](OCC)(OCC)OCC
OC12N=C(c3ccccc3)SC1Cc1cc(Cl)ccc12 (stereo unspecified)
CN1C(=O)N(c2ccccc2Br)Cc2cnc(Nc3ccc4c(c3)OCC(CO)O4)nc21 (stereo unspecified)
CC(C)(C)c1csc(-c2cc3cc(OCc4ccccc4CC(=O)O)ccc3o2)n1
CN(C[C@@H](CC[N+]12CCC(C3CCCCC3)(CC1)CC2)c1ccc(Cl)c(Cl)c1)C(=O)c1cc(C(F)(F)F)cc(C(F)(F)F)c1
CCCCCCCCCCCO
Clc1cc(Cl)c2c(c1)N=C1CCCCCN1C2
O=C(O)Cn1c(=O)n(Cc2ccc(Br)cc2F)c(=O)c2ccc(Cl)cc21
CC[C@@H]1C[C@H](N(Cc2cc(C(F)(F)F)cc(C(F)(F)F)c2)C(C)=O)c2cc(C(F)(F)F)ccc2N1C(=O)OC(C)C
CCCCCCCCOC(=O)c1cc(O)c(O)c(O)c1
CC/C(=C(/CC)c1ccc(O)cc1)c1ccc(O)cc1
c1ccc2n[nH]nc2c1
Cc1cn([C@H]2C[C@H](N=[N+]=[N-])[C@@H](CO)O2)c(=O)[nH]c1=O

AC50, active:
CN(C)C(=O)C1(N2CCCCC2)CCN(CC[C@@]2(c3ccc(Cl)c(Cl)c3)CN(C(=O)c3ccccc3)CCO2)CC1 20.9 µM

Assay: APR_HepG2_CellLoss_24hr: Apredica 24-hour HepG2 Assay for Cell Loss (AID 2282908);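 for AC50: fit in both directions so a hit may be cell loss or gain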
Conditions: high-content imaging
How it was run: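 Compounds were tested at 0.39–200 uM in duplicate with 0.5% v/v DMSO final. Cells were then fixed in 3.7% formaldehyde, Hoechst 33342 nuclei were imaged at 20x by HCS, and cell number was fitted bidirectionally against DMSO.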

outcome, inactive:
OCCO
Cc1cc(F)ccc1-c1cc(N2CC[C@@H](O)[C@H]2CO)ncc1N(C)C(=O)C(C)(C)c1cc(C(F)(F)F)cc(C(F)(F)F)c1
CC(O)CC(C)(C)O (stereo unspecified)
CC1(C)NC(=O)N(c2ccc([N+](=O)[O-])c(C(F)(F)F)c2)C1=O
CCCCOC(=O)c1ccc(O)cc1
Oc1ccccc1
O=C=NCCCCCCN=C=O
C[C@]12CC[C@@H]3c4ccc(O)cc4CC[C@H]3[C@@H]1CCC2=O
COc1cc(C(=O)NC2CCN(C)CC2)ccc1Nc1ncc2c(n1)N(C1CCCC1)CC(F)(F)C(=O)N2C
O=C(O)Cc1cc(I)c(Oc2ccc(O)c(I)c2)c(I)c1
Cc1oc2c(NC(=O)c3c(Cl)cccc3Cl)cccc2c1C(C)(C)O
O=CCCCC=O
CC[C@H](NC(=O)c1cc(F)ccc1NS(=O)(=O)c1cccc2cccnc12)c1ccccc1
O=c1ccc2ccccc2o1
O=C(OCCCCCCOC(=O)c1ccccc1)c1ccccc1
CCCCCCCCN(C)CCCCCCCC
Cc1ncc(CO)c(CO)c1O
Oc1ccc2ccccc2c1
c1ccc2ccccc2c1
OC12N=C(c3ccccc3)SC1Cc1cc(Cl)ccc12 (stereo unspecified)
CC(C)(C)c1csc(-c2cc3cc(OCc4ccccc4CC(=O)O)ccc3o2)n1
Clc1cc(Cl)c2c(c1)N=C1CCCCCN1C2
O=C(O)Cn1c(=O)n(Cc2ccc(Br)cc2F)c(=O)c2ccc(Cl)cc21
CC[C@@H]1C[C@H](N(Cc2cc(C(F)(F)F)cc(C(F)(F)F)c2)C(C)=O)c2cc(C(F)(F)F)ccc2N1C(=O)OC(C)C
c1ccc2n[nH]nc2c1
Cc1cn([C@H]2C[C@H](N=[N+]=[N-])[C@@H](CO)O2)c(=O)[nH]c1=O

AC50, active:
CC(C)(C)c1cc(/C=C2\SC(N)=NC2=O)cc(C(C)(C)C)c1O 53.1 µM
NCc1cccc(C2CCN(C(=O)c3ccc(C#Cc4ccccc4F)o3)CC2)c1 17.7 µM
CN(C)C(=O)C1(N2CCCCC2)CCN(CC[C@@]2(c3ccc(Cl)c(Cl)c3)CN(C(=O)c3ccccc3)CCO2)CC1 15.7 µM
Cc1occc1C(=O)Nc1ccc(C(=O)N2CCC(F)(F)/C(=C\C(=O)N3CCC(N4CCCCC4)CC3)c3ccccc32)cc1 16.2 µM
c1ccc(C[n+]2cccc3ccccc32)cc1 115 µM
CCCCCCCCCCCC[N+](C)(C)C 75.6 µM
CCCCCCCC[Si](OCC)(OCC)OCC 118 µM
CN1C(=O)N(c2ccccc2Br)Cc2cnc(Nc3ccc4c(c3)OCC(CO)O4)nc21 (stereo unspecified) 3.7 µM
CN(C[C@@H](CC[N+]12CCC(C3CCCCC3)(CC1)CC2)c1ccc(Cl)c(Cl)c1)C(=O)c1cc(C(F)(F)F)cc(C(F)(F)F)c1 13.1 µM
CCCCCCCCCCCO 103 µM
CCCCCCCCOC(=O)c1cc(O)c(O)c(O)c1 90 µM
CC/C(=C(/CC)c1ccc(O)cc1)c1ccc(O)cc1 90.9 µM
